# Source: PubChem
# Sampled rows, rich in hits. Any-hit rate of the full collection: about 10%.
# Luc counter: blocks Kinase-Glo luciferase, a counter-screen artifact. Kinase-Glo luciferase, ATP luminescence, 8 min. AID 1379. Q27757. hit rate 0.28% among 200,000. Potency, µM (top dose mostly 38.3 µM), without a hit: at the top dose activity change, negative = inhibition, actives largely listed as inhibitors; active = well fitted inhibition curve with a large enough effect; inconclusive = small, poorly fitted or top-dose-only effect; note: potency is the fitted concentration of half-maximal effect; nearly all actives have a fitted effect of over 60% in size
#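 Luminescence was the read-out, taken after 8-minute incubation at ambient temperature. Luciferase turned over luciferin with 10 uM ATP in imidazole pH 7.2 buffer containing KCl, MgCl2, Tween 20 and BSA.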
# HPGD block: inhibitors of human 15-hydroxyprostaglandin dehydrogenase (HPGD); purified HPGD, NADH fluorescence kinetic, PGE2 substrate; Potency, µM, without a hit: top-dose activity change, negative = inhibition, usual class: inhibitors; hit rate 4.3% among 150,000; note: potency is the fitted concentration of half-maximal effect
# Target sequence (P15428 whole entry, looked up): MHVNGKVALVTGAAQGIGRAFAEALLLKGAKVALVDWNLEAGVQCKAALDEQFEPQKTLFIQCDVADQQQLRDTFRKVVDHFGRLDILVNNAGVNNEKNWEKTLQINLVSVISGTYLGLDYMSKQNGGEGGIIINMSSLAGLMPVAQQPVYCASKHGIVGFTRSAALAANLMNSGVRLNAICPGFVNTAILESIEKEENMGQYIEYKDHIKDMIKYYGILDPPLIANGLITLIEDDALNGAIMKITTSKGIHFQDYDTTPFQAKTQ
#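 NADH formation kinetics: reaction with 30 uM PGE2 and 1 mM NAD+ (final), 20 nM enzyme, Tris-HCl pH 8 with Tween 20, after 15 min compound preincubation at room temperature. Fluorescence change, last versus first of five reads.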
# IMPase cell inh: IMPase inhibition in cells; P97697; inhibition (IP1 accumulation), % at 46.1 µM; 120,000 tested, under 10 active; CHO-M1 cells, IP1 accumulation, HTRF TR-FRET ratio; active = well fitted curve in the direction sought with a large enough effect in the signal ratio, not every such curve was filed as active; inconclusive = small, poorly fitted or top-dose-only effect, or a change in a side signal; inactive = no such curve, though single readings can be large or run the other way; the % refers to the signal ratio;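 note: cells stimulated with carbachol in lithium chloride buffer; plate controls were DMSO basal wells for no effect and reference inhibitor wells for full effect; higher means more IMPase inhibition seen as more IP1 and lower FRET ratio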
# Target sequence (P97697 whole entry, looked up): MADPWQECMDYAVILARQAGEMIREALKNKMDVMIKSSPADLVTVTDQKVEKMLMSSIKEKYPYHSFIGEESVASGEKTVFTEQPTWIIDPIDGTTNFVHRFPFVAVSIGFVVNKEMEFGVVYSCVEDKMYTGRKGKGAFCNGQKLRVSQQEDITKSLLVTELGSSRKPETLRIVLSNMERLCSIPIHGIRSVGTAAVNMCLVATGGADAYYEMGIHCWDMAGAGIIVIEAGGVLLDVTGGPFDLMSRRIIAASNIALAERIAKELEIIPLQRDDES
#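 Cellular IMPase inhibition is scored as a rise in cytosolic IP1, detected by competitive TR-FRET between d2-labelled IP1 and a europium anti-IP1 antibody. M1-expressing CHO cells were stimulated with carbachol for 30 min at 37C, with lithium (50 mM LiCl) present in the buffer.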
# PNC inhibitor: inhibitors of perinucleolar compartment assembly | PC3M PTB-GFP, PNC prevalence imaging, 16 h; stronger effect = lower value | activity change (PNC), negative = inhibition, % at 10 µM | hit rate 3.1% among 140,000;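 active = readout at or below -70, meaning at least 70% loss of cells showing the perinucleolar compartment, a nuclear body marking cancer cells; inconclusive = readout between -30 and a set limit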;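 note: plate controls were DMSO wells for no effect and camptothecin positive control wells for full effect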
#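 PC3M cells stably expressing PTB-GFP, 750–1000 cells/well, treated 16 h at 37 °C with compound (23 nl of library stock), in duplicate. After paraformaldehyde fixation and Hoechst stain, imaged at 20x; PNC prevalence scored by image analysis.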
# ALDH1A1 inh: inhibitors of human aldehyde dehydrogenase 1A1 | P00352 | Purified ALDH1A1, NADH fluorescence, propionaldehyde substrate | Potency, µM (series often up to 75.3 µM), for the others: at the top dose activity, negative = inhibition, most hits filed as inhibitors | hit rate 7.3% among 220,000 | AID 1030;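 note: potency is the fitted concentration of half-maximal effect; plate controls were no enzyme wells and a reference inhibitor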
# LMNA splice mod: changes lamin A minigene splicing in HeLa cells; HeLa LMNA splicing GFP/RFP minigene ratio, 48 h; Potency, µM (series often up to 46.1 µM), for inactives: top-dose ratio change, negative = inhibition, usual class: inhibitors; hit rate 0.01% among 200,000; active = well fitted inhibition curve with a large enough effect in the signal ratio, with a control signal flat, not every such curve was filed as active; inconclusive = small, poorly fitted or top-dose-only effect, or effect the other way, or a change in a side signal; the % refers to the signal ratio; note: potency is the fitted concentration of half-maximal effect
#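 S3 HeLa stable clones carrying a lamin A-EGFP splicing minigene plus DsRed2 were seeded at 600 cells/well in Opti-MEM with 2% FBS, pin-dosed and incubated 48 h at 37°C. Acumen cytometry (488 nm) gave the GFP/RFP total-intensity ratio.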
# * marks the source's active call; other numbers are inactive results; ? = inconclusive; . = no result shown; [ ] = remark or other dose. Unless noted, calls come from the whole dose curve; as a rule, active = well fitted inhibition curve with a large enough effect (not every such curve was filed as active); inconclusive = small, poorly fitted or top-dose-only effect, or another doubt; inactive = no such curve, though single readings can be large or run the other way. Unless noted, % is set by controls: 0 for no effect and ±100 for the full control effect.
SMILES,Luc counter,HPGD block,IMPase cell inh,PNC inhibitor,ALDH1A1 inh,LMNA splice mod
CCCCNC(=O)C1CCCN(S(=O)(=O)CCC)C1 (stereo not given),.,.,.,.,.,-17%[46 µM]
COc1ccc(NC(=O)CSc2nnc(NC(=O)Nc3ccccc3)s2)c(OC)c1,.,.,.,.,.,13%[46 µM]
O=C1O/C(=C\Br)CC[C@@H]1c1cccc2ccccc12,.,.,7,.,.,.
CC(=O)c1cc(F)c(N2CCN(C(=O)c3ccco3)CC2)cc1C,0%,-9%,-8,47,?,11%
CC(C)Cn1cc(NC(=O)N2CCN(c3ccc(F)cc3)CC2)c2ccccc2c1=O,.,.,.,.,.,9%[46 µM]
CCOC(=O)c1sc(NC(=O)COC(=O)CNC(=O)c2ccco2)c(C(=O)OCC)c1C,2%,-26%,.,?,28µM*,?
CCCCN1C(=O)C(NC(=O)CC(C)C)(C(F)(F)F)C2=C1CC(C)(C)CC2=O (stereo not given),0%,1%,3,20,30%,5%
COc1ccc(N2CC(NC(=O)Cc3cccs3)CC2=O)cc1OC (stereo not given),.,.,.,.,.,21%[46 µM]
CCCCCCCC1=CC2=C(Cl)C(=O)C(C)(OC(C)=O)C(=O)C2=CN1C (stereo not given),-1%,-7%,.,.,-12%,.
Cc1ccccc1CN1C2=NCCN2C(=O)C2=C1CCN(Cc1ccccc1)C2,-2%[7.66 µM],-5%,.,.,6%[13.5 µM],.
COc1cccc(N2C(=O)c3ccncc3C2=O)c1,11%,-14%,8,-7,-4%,6%
Cn1c(=O)n(CCc2ccccc2)c(=O)c2c1nc1n2CCCN1CCc1ccccc1,5%,-11%,1,?,11µM*,?
CC(C)C(NC(=O)CN(c1cccc(F)c1)S(C)(=O)=O)C(C)C,-2%,-2%,5,16,35µM*,-2%
COc1ccc(C)cc1NS(=O)(=O)c1ccc(NS(=O)(=O)c2ccc(NC(C)=O)cc2)cc1,2%,-13%,-1,10,22µM*,-21%
O=C(c1ccccc1)N(Cc1cccnc1)C1(C(=O)Nc2ccccc2)CCCCC1,2%,-17%,.,-110*,1%,8%
CCN1/C(=C/c2ccc3cc(C)cc(C)c3[n+]2CC)Sc2cc(C)ccc21,-20%,.,.,.,20µM*,?
CC1CC(C)CN(CC(=O)NC(c2ccccc2)c2ccccc2)C1 (stereo not given),-5%,.,.,.,11µM*,.
O=C(N/N=C\c1ccccn1)C1COc2cc3ccccc3cc2O1 (stereo not given),4%,14µM*,1,?,?,1%[0.0737 µM]
O=C(CSc1nncc2ccccc12)N1CCOCC1,-3%,28µM*,4,17,?,-4%
CC1CC2(C)Oc3ccccc3C3OCC1(COC(=O)Nc1ccccc1)C(C)C32 (stereo not given),2%,-4%,7,.,-2%,.
COc1ccc(-c2nc(-c3ccccc3)c(NC(C)C)o2)cc1,-1%,-10%,.,.,9%,.
O=C(NCc1cccnc1)c1cc(Sc2cccc(Cl)c2)nc2ccccc12,0%,-16%,12,2,11µM*,?
CCNc1ccc(S(=O)(=O)N(C)C)cc1NCC(=O)Nc1ccc(F)c(Cl)c1,1%,-9%,.,?,25µM*,?
Cc1ccc(NC(=O)c2cc(NC(=O)c3ccccc3C(=O)O)ccc2N2CCCCC2)cc1,-4%,.,.,.,-9%,.
Cc1ccc(S(=O)(=O)NCC2CCC(C(=O)NCc3cccs3)CC2)cc1 (stereo not given),0%,.,.,.,0.79µM*,.
SMILES,Luc counter,HPGD block,IMPase cell inh,PNC inhibitor,ALDH1A1 inh,LMNA splice mod
O=C(CN(Cc1ccco1)C(=O)CNS(=O)(=O)c1ccccc1)NCc1ccccc1,1%,-19%,-2,?,14µM*,6%
CCOc1ccc2nc(NC(=O)CSC3=NCCS3)sc2c1,13%,-21%,15,?,25µM*,?
O=C(O)c1cc(S(=O)(=O)NCc2ccco2)c(Cl)cc1Cl,-1%,-18%,5,-3,20µM*,0%
CN(C)c1ccc(/C=C/c2cc[n+](C)cc2)cc1,-14%,-6%,?,1,14µM*,?
CCN(CC)S(=O)(=O)c1ccc2c(c1)nc(CCC(=O)OCC(=O)Nc1c(F)cccc1F)n2C,-2%,-10%,.,-8,10µM*,-1%
COc1ccc(C(=O)C2CCCN(C(=O)c3cc(C(C)C)no3)C2)cc1F (stereo not given),.,.,.,.,1.6µM*,.
CC(=O)N1CCN(C)CC1,0%,-12%,-1,.,-7%,.
O=C1[C@H]2[C@H]3[C@H](O)[C@H](O)C/C(=N/OCc4ccccc4)[C@H]3CC[C@@H]2C(=O)N1C1CCCCC1,.,.,.,.,-8%[13.5 µM],.
C[C@H]1CC(C)(C)C[C@@](OCCN2CCCCC2)(c2ccccc2)C1,-3%[7.66 µM],-4%,.,.,7%[13.5 µM],.
Cc1cc(Cl)c(S(=O)(=O)NCc2ccccc2)cc1OCC(N)=O,7%,-4%,-8,-113*,-5%,7%
CCOc1ccc(NC(=O)COC(=O)CCCc2c[nH]c3ccccc23)cc1,1%,-16%,6,67,16µM*,7%
Cc1cc(C)c(/C=C/c2onc(C)c2S(=O)(=O)N2CCC(C(=O)NCC(C)c3ccccc3)CC2)c(C)c1 (stereo not given),.,.,.,.,.,-10%[46 µM]
O=C(O)c1c(NC(=O)c2cccc3ccccc23)sc2c1CCC2,4%,16µM*,-2,?,?,-10%
CC(C)C(OC(=O)c1cc2occc2n1C)C(=O)NCc1ccc2c(c1)OCO2 (stereo not given),1%,13µM*,6,-4,?,?
CCOC(=O)/C=c1\s/c(=C(\C#N)C(=O)NC)n(-c2ccccc2)c1=O,0%,-13%,18,?,-9%,-4%
